# In PubChem BioAssay:
# Where “and” joins values, the source holds several entries; their conditions need not be identical. Identical values can stand only once. Inconclusive results are not listed. Calls of active or inactive are those of the source.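 Rule for the calls, unless noted: active = mean z-score across replicates of 1.96 or higher in either the MELAS or the Rieske mutant cell line; inactive = the rest.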
# Key:
# [1] = viability loss in pontine glioma line – cell-based, SU-DIPG-XXV, MIPE5.0, CellTiter-Glo, qHTS, dose response (AID 1347065; cut-off not given, nearly all actives have AC50 up to about 26 µM;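 note: cells exposed to compound for 48 hours before ATP readout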); conditions: CellTiter-Glo ATP luminescence
# [2] = JHH-DIPG-1 glioma cell viability, MIPE5.0 library, CellTiter-Glo luminescence, qHTS (AID 1347067; cut-off not given, nearly all actives have AC50 up to about 26 µM;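 note: cells exposed to compound for 48 hours before readout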); conditions: JHH-DIPG-1 glioma viability, CellTiter-Glo ATP luminescence
# [3] = sensitizers of A549 cells to miR-34 induction, primary screen, imaging, A549 dox-inducible miR-34, nuclei and caspase counts (AID 1347080;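 active = compounds whose cell count with miR-34 switched on is under 0.7 times the count with it off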); conditions: A549 miR-34 inducible, Hoechst nuclei count, 48 h
# [4] = survival rescue of mitochondrial mutant cells in low glucose, primary screen, MELAS cybrids, Rieske KO mouse fibroblasts, CellTiter-Glo (AID 1508586);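 note: z relative to plate mean and SD of compound and empty wells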
# [5] = biological target: NAD(+) hydrolase SARM1 (Homo sapiens) (UniProt Q6SZW1); experiment: SARM1 TIR NADase inhibitors, cell lysate, NAD-Glo luminescence (AID 1508614;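 active = compound whose remaining NAD level is above about 45 nM, limit read from the data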;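 note: higher remaining NAD means stronger inhibition of SARM1 NADase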); conditions: SAM-TIR HEK293T lysate NADase, at 1 µM, stronger effect = higher value
# [6] = biological target: Mitogen-activated protein kinase 7 (Homo sapiens) (UniProt Q13164); experiment: ERK5 transactivation activators in reporter cells, primary screen, cell-based, HTS (AID 1508626;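 active = luciferase signal above three times the same-plate solvent-only control wells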;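 note: luciferase driven by Gal4-ERK5 fusion binding five Gal4 sites before minimal TATA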); conditions: HeLa Gal4-ERK5 transactivation, 18 h, at 5 µM, stronger effect = higher value
# [7] = SU-DIPG-XXV glioma cell viability, MIPE5.0 library, qHTS (AID 1347068; cut-off not given, nearly all actives have IC50 up to about 30 µM;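 for IC50: cells exposed to compound for 48 hours before viability readout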)
# [8] = viability rescue of complex I mutant cybrids, primary screen, cell-based, galactose medium, ATP luminescence (AID 1645843;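 active = z-score of at least 1.8 in each of two replicates, scored against plate mean and spread of sample wells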;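 note: positive z means more ATP and so rescue of galactose-driven cybrid death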); conditions: complex I mutant cybrid cells, 72 h, stronger effect = higher value
# [9] = SU-DIPG-VI glioma cell viability, MIPE4.0 library, CellTiter-Glo luminescence, qHTS (AID 1347066; cut-off not given, nearly all actives have AC50 up to about 30 µM;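 note: cells exposed to compound for 48 hours before readout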); conditions: CellTiter-Glo ATP luminescence
# [10] = phospholipid biosynthesis inhibitors in animal cells, primary screen, cell-based, LOPAC library, screen 4 (AID 1347384; call rule not given here); conditions: phospholipid biosynthesis inhibition screen, at 10 µM
# [11] = inhibitors of Cryptococcus chitosan production, flow cytometry, Cibacron Brilliant Red staining (AID 1347148; call rule not given here;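 note: compound exposure lasted three days at 37 degrees C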); conditions: Cryptococcus neoformans chitosan, stronger effect = lower value; at 10 µM unless noted
# [12] = stronger effect = lower value, cell number ratio, induced over uninduced
# [13] = measured here: relative caspase fold change +Dox/-Dox
# [14] = measured here: total cells with miR-34 induction, stronger effect = lower value
# [15] = measured here: total cells without miR-34 induction
# [16] = MELAS cybrid survival, CellTiter-Glo 48 h, stronger effect = higher value
# [17] = Rieske KO mouse fibroblast survival, CellTiter-Glo 72 h
# Sequence of Mitogen-activated protein kinase 7 (Homo sapiens) (Q13164 whole entry, looked up, the tested form may be a part): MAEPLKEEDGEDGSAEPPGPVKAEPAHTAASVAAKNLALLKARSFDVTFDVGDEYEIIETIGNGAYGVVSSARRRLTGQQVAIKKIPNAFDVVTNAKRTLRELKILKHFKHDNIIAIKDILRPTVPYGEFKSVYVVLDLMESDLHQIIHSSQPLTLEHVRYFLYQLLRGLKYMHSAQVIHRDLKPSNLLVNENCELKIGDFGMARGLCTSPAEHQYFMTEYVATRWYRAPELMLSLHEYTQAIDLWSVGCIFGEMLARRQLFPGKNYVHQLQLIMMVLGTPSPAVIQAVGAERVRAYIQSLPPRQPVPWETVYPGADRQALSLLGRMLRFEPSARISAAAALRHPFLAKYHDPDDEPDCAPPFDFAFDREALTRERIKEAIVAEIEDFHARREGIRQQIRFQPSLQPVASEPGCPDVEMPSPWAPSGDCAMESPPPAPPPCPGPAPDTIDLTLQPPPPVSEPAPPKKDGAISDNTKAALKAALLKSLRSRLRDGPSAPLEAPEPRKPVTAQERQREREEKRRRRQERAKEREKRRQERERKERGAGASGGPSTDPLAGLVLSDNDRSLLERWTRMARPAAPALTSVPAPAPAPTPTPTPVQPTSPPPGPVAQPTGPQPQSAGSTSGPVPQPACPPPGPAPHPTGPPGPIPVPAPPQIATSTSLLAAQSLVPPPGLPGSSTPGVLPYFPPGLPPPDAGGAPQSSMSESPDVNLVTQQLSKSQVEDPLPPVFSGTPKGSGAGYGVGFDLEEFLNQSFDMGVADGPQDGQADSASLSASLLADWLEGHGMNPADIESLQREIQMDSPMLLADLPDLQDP
# Sequence of NAD(+) hydrolase SARM1 (Homo sapiens) (Q6SZW1 whole entry, looked up, the tested form may be a part): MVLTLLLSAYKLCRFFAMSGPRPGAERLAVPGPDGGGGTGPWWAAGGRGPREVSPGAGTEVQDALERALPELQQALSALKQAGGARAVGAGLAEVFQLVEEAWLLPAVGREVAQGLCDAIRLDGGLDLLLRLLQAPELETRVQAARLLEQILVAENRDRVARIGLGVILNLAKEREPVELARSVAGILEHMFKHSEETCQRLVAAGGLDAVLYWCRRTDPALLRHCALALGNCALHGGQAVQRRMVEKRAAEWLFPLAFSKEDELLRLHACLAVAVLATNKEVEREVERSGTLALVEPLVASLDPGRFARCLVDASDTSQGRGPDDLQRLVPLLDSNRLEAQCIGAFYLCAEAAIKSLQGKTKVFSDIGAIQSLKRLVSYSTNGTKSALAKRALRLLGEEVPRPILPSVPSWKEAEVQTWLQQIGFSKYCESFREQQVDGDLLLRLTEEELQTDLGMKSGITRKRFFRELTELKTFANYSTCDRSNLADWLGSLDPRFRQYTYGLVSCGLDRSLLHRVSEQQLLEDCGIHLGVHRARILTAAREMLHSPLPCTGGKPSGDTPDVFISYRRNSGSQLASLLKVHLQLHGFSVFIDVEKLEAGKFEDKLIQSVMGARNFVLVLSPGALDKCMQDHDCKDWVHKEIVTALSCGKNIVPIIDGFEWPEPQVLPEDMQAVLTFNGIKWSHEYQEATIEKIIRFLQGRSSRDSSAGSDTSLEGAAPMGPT
smiles,measurement,setting,value
C1CCC(C(CC2CCCCN2)C2CCCCC2)CC1 (stereo unspecified),AC50,[1],10.5 µM (active)
same,AC50,[2],8.33 µM (active)
same,fold change,[3]; [12],0.746 (inactive) and 0.859 (inactive)
same,fold change,[3]; [13],0.891 and 3.18
same,cell count,[3]; [14],5600 and 9890
same,cell count,[3]; [15],7500 and 11500
same,z-score,[4]; [16],-1.07 (inactive)
same,z-score,[4]; [17],0.712
same,remaining NAD,[5],10 nM (inactive)
same,luciferase signal,[6],140 AU (inactive)
O=c1[nH]c(=O)n([C@H]2C[C@H](O)[C@@H](CO)O2)cc1F,outcome,[1],inactive
same,outcome,[7],inactive
same,fold change,[3]; [12],1.03 (inactive)
same,fold change,[3]; [13],0.977
same,cell count,[3]; [14],4160
same,cell count,[3]; [15],4020
same,z-score,[4]; [16],-1.41 (inactive) and 0.996 (inactive)
same,z-score,[4]; [17],1.5 and -0.252
same,remaining NAD,[5],10 nM (inactive)
same,luciferase signal,[6],12 AU (inactive)
same,z-score,[8],1.93 (active)
CC/C(=C(/CC)c1ccc(O)cc1)c1ccc(O)cc1,outcome,[1],inactive
same,outcome,[7],inactive
same,z-score,[4]; [16],0.343 (inactive) and 0.665 (inactive)
same,z-score,[4]; [17],-0.0589 and -0.544
same,remaining NAD,[5],10 nM (inactive)
same,luciferase signal,[6],56 AU (inactive)
same,z-score,[8],-0.645 (inactive)
Cc1cc(C2CCCCC2)n(O)c(=O)c1,AC50,[1],2.35 µM (active)
same,AC50,[2],2.63 µM (active)
same,z-score,[4]; [16],0.334 (inactive) and 0.408 (inactive) and 0.404 (inactive)
same,z-score,[4]; [17],-0.762 and -0.715 and 0.148
same,remaining NAD,[5],10 nM (inactive)
same,luciferase signal,[6],52 AU (inactive)
CCOC(=O)[C@H](CCc1ccccc1)N[C@@H](C)C(=O)N1[C@H](C(=O)O)C[C@@H]2CCC[C@@H]21,AC50,[9],16.6 µM (active)
same,outcome,[2],inactive
same,outcome,[7],inactive
same,fold change,[3]; [12],0.911 (inactive) and 0.827 (inactive) and 0.868 (inactive)
same,fold change,[3]; [13],1.49 and 3.09 and 1.08
same,cell count,[3]; [14],9860 and 10700 and 9970
same,cell count,[3]; [15],10800 and 13000 and 11500
same,z-score,[4]; [16],-0.258 (inactive) and 0.537
same,z-score,[4]; [17],-0.11 and 2.28
same,remaining NAD,[5],10 nM (inactive)
same,luciferase signal,[6],316 AU (inactive)
same,z-score,[8],2.63 (inactive) and 0.46 (inactive)
O=P(O)(O)C(O)(Cc1cccnc1)P(=O)(O)O,outcome,[9],inactive
same,outcome,[2],inactive
same,outcome,[7],inactive
same,fold change,[3]; [12],0.901 (inactive) and 0.801 (inactive)
same,fold change,[3]; [13],4.65 and 1.35
same,cell count,[3]; [14],12400 and 8410
same,cell count,[3]; [15],13700 and 10500
same,z-score,[4]; [16],0.589 (inactive) and -0.187 (inactive)
same,z-score,[4]; [17],0.376 and -0.746
same,remaining NAD,[5],10 nM (inactive)
same,luciferase signal,[6],1260 AU (active)
same,z-score,[8],0.515 (inactive)
COc1ccc2[nH]cc(CCNC(C)=O)c2c1,outcome,[9],inactive
same,outcome,[2],inactive
same,outcome,[7],inactive
same,outcome,[10],inactive
same,z-score,[4]; [16],-0.429 (inactive) and 0.313 (inactive) and -0.146 (inactive)
same,z-score,[4]; [17],-0.494 and 0.0961 and -0.273
same,luciferase signal,[6],68 AU (inactive)
same,z-score,[8],0.52 (inactive) and 0.205 (inactive) and 0.655 (inactive)
Nc1nc(N)nc(-c2cc(Cl)ccc2Cl)n1,outcome,[9],inactive
same,outcome,[2],inactive
same,outcome,[7],inactive
same,z-score,[4]; [16],-0.19 (inactive) and -0.868 (inactive) and 0.283 (inactive)
same,z-score,[4]; [17],0.166 and -0.512 and 0.352
same,remaining NAD,[5],10 nM (inactive)
same,z-score,[8],0.88 (inactive) and -0.09 (inactive) and 0.54 (inactive)
CO[C@@]12[C@H](COC(N)=O)C3=C(C(=O)C(C)=C(N)C3=O)N1C[C@@H]1N[C@@H]12,AC50,[1],9.34 µM (active)
same,AC50,[2],3.32 µM (active)
same,fold change,[3]; [12],1.21 (inactive) and 1.12 (inactive)
same,fold change,[3]; [13],0.667 and 0.791
same,cell count,[3]; [14],1280 and 1220
same,cell count,[3]; [15],1060 and 1090
same,z-score,[4]; [16],-0.241 (inactive)
same,z-score,[4]; [17],-1.21
same,remaining NAD,[5],10 nM (inactive)
same,luciferase signal,[6],44 AU (inactive)
same,z-score,[8],-1.99 (inactive)
CNC[C@H](O)c1ccc(O)c(O)c1,outcome,[9],inactive
same,outcome,[2],inactive
same,outcome,[7],inactive
same,fold change,[3]; [12],0.963 (inactive)
same,fold change,[3]; [13],1.01
same,cell count,[3]; [14],10100
same,cell count,[3]; [15],10500
same,outcome,[10],inactive
same,remaining NAD,[5],10 nM (inactive)
same,luciferase signal,[6],24 AU (inactive)
same,z-score,[8],-1.02 (inactive)
COc1ccccc1N1CCN(CC(O)COc2cccc3ccccc23)CC1 (stereo unspecified),outcome,[9],inactive
same,outcome,[2],inactive
same,outcome,[7],inactive
same,outcome,[10],inactive
same,remaining NAD,[5],10 nM (inactive)
COc1cc(/C=C/C(=O)CC(=O)/C=C/c2ccc(O)c(OC)c2)ccc1O,AC50,[1],20.9 µM (active)
same,fold change,[3]; [12],0.955 (inactive)
same,fold change,[3]; [13],1.47
same,cell count,[3]; [14],6170
same,cell count,[3]; [15],6460
same,fold fluorescence,[11],8.92 [at 135.7 µM] (inactive)
same,luciferase signal,[6],44 AU (inactive)
C#CCN[C@@H]1CCc2ccccc21,outcome,[9],inactive
same,outcome,[2],inactive
same,outcome,[7],inactive
same,fold change,[3]; [12],0.9 (inactive)
same,fold change,[3]; [13],0.614
same,cell count,[3]; [14],8560
same,cell count,[3]; [15],9500
same,z-score,[4]; [16],-0.17 (inactive)
same,z-score,[4]; [17],0.336
same,remaining NAD,[5],10 nM (inactive)
CC(C)COCC(CN(Cc1ccccc1)c1ccccc1)N1CCCC1 (stereo unspecified),AC50,[1],18.6 µM (active)
same,AC50,[2],18.6 µM (active)
same,IC50,[7],16.6 µM (active)
same,outcome,[10],inactive
same,z-score,[4]; [16],-1.13 (inactive) and -0.882 (inactive)
same,z-score,[4]; [17],-0.167 and 0.23
same,remaining NAD,[5],10 nM (inactive)
same,luciferase signal,[6],280 AU (inactive)
same,z-score,[8],-0.24 (inactive) and -2.13 (inactive)
